Bioassay records from PubChem BioAssay.
In the library only some 21% were active in any assay of this set; here they are far more common.
ELG1 repair inh = ELG1-dependent DNA repair inhibition; HEK293T ELG1-luciferase reporter, luminescence, 16 h; DNA damage induced by 5-fluorouridine; AID 504467; hit rate 2.3% among 330,000; Potency, µM (top dose mostly 46.1 µM), for the others: at the top dose activity change, negative = inhibition, usual class: inhibitors; further: potency means the concentration at half of the fitted maximal effect; nearly all actives have a fitted effect of over 55% in size
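DMSO vehicle served as the neutral condition. Each well held 2,000 cells given 5-fluorouridine plus compound; after 16 hr at 37 °C/5% CO2, ONE-Glo was added and luciferase measured 30 min later.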
IL-1B inflam inh = inflammasome signaling inhibition, IL-1 beta readout. activity change, % at 57.5 µM. hit rate 4.7% among 360,000. AID 743279. THP-1 LPS/ATP IL-1B secretion, AlphaLISA, 16 h; active compounds read low; in the data active means activity change below about -50%; inconclusive means mostly about -30% to -49%
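Secreted IL-1B measured by AlphaLISA bead assay after 16 h compound exposure of THP-1 cells; compounds (final up to 57.5 uM) added 1 h before LPS (250 ng/mL) and ATP (1.25 mM) stimulation; lower signal means less secretion.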
DT40 TDP1 no CPT = qHTS for Inhibitors of human tyrosyl-DNA phosphodiesterase 1 (TDP1): qHTS in cells in absence of CPT; AID 686978, 2013; DT40 Tdp1-/- hTDP1 cells, no CPT, ATP luminescence, 48 h; Potency, µM (titrated, usually from 46.2 µM), for inactives: top-dose activity change, negative = growth inhibition, most hits filed as inhibitors; hit rate 15% among 420,000; further: potency means the concentration at half of the fitted maximal effect; nearly all actives have a fitted effect of over 55% in size
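Camptothecin absent (DMSO only). Human TDP1-complemented DT40 knockout cells, 400 cells/well, 37 °C for minimum 48 hr; ATP measured via CellTiter-Glo, 30 min dark incubation, luminescence.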
DT40 TDP1 CPT = growth inhibition of DT40 Tdp1-/-;hTDP1 cells with camptothecin (screen for TDP1 inhibitors); Potency, µM (highest dose often 46.2 µM), for the others: top-dose activity change, negative = growth inhibition, actives largely listed as inhibitors; chicken DT40 Tdp1-/-;hTDP1 cells + 20 nM CPT, ATP luminescence, 48 h; hit rate 12% among 420,000; further: potency means the concentration at half of the fitted maximal effect; nearly all actives have a fitted effect of over 55% in size
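Cell growth measured by CellTiter-Glo luminescence after a minimum 48 h, 37 C compound exposure with 20 nM CPT in Tdp1-knockout DT40 cells stably expressing hTDP1, seeded 400/well; qHTS titration format.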
RORgamma inh = blocks mouse ROR gamma transcriptional activity | Drosophila S2 Gal4-RORgamma UAS-luciferase reporter, 20 h | Potency, µM (doses to about 53.6 µM), for inactives: top-dose activity change, negative = inhibition, hits mostly inhibitors | hit rate 5.4% among 310,000; further: potency means the concentration at half of the fitted maximal effect; nearly all actives have a fitted effect of over 60% in size
Target sequence (P51450 whole entry, looked up, the tested form may be a part): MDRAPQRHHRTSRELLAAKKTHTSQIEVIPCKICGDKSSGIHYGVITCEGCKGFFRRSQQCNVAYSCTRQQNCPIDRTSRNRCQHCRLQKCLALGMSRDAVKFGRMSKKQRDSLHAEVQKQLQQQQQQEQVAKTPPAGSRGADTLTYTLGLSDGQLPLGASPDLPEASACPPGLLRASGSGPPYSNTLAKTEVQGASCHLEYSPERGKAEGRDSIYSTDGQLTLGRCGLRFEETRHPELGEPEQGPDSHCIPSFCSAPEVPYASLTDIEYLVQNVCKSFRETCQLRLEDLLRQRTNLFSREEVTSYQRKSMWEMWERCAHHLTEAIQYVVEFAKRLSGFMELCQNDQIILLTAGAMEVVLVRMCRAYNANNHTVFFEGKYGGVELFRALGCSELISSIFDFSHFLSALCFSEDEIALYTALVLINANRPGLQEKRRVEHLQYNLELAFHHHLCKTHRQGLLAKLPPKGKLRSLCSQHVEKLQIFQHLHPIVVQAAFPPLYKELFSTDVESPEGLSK
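Compounds are pin-transferred onto Drosophila Schneider cells expressing a copper-inducible Gal4–ROR gamma transactivation domain fusion. After 1 hr, copper sulfate is added to 700 uM final; luciferase is read 20 hr later.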
Gal4-VP16 FLuc = inhibits Gal4-VP16 luciferase reporter, ROR gamma counter-screen; Drosophila S2 Gal4-VP16 UAS-luciferase, luminescence, 20 h; Potency, µM (highest dose often 53.6 µM), inactives show top-dose activity, negative = inhibition, most hits filed as inhibitors; hit rate 3.5% among 310,000; AID 2546;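 further: Gal4-VP16 expression switched on by copper sulfate through the metallothionein promoter; potency means the concentration at half of the fitted maximal effect; nearly all actives have a fitted effect of over 50% in size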
Starred values were filed as active, the others as inactive; ? = inconclusive; nt = not tested or not shown; [ ] = remark or other dose. Unless noted, the call rests on the fitted dose curve; in most records, active means well fitted curve in the direction sought with a large enough effect; inconclusive means small, poorly fitted or top-dose-only effect, or another doubt; inactive means no such curve, though single readings can be large; an effect the other way counts as inactive or inconclusive. On the % scale 0 is the no-effect control and ±100 the full control effect.

SMILES	ELG1 repair inh	IL-1B inflam inh	DT40 TDP1 no CPT	DT40 TDP1 CPT	RORgamma inh	Gal4-VP16 FLuc
Cc1ccc([N+](=O)[O-])c(C)c1	nt	nt	nt	nt	0.1%	-6.4%
CCOC(=O)CNS(=O)(=O)c1ccc(F)cc1Br	nt	nt	nt	nt	11.1%	0.2%
Cc1ccc(CN(Cc2ccco2)C(=O)COc2ccc(C)c(C)c2)cc1	nt	nt	16.4µM*	23.1µM*	nt	nt
O=S1(=O)CC(O)C(NCc2ccco2)C1 (stereo unspecified)	2.3%	-13.2	3.1%	16.3%	5.3%	1.7%
CCOC(=O)C/C(N)=N/NC(=O)c1ccc(Cl)cc1Cl	13.6%	22.5	-16.3%	10.6%	7.94µM*	?
Cc1ccc(C)c2sc(NC(=O)c3ccc(N4CCCCC4)c([N+](=O)[O-])c3)nc12	-9.1%	?	23.1µM*	?	-30.8%	-11.3%
CCc1ccc(OC(=O)CN2C(=O)c3ccccc3C2=O)cc1	6.1%	7.3	-0.1%	-5.1%	-8.9%[1.91 µM]	9.0%
O=C(Nc1ccccc1)C1CC2CCC1C2 (stereo unspecified)	9.4%	8.9	14.6%	12.3%	10.4%	-6.0%
CCN(CC)c1ccc(NC(=O)c2cccn2-c2nnc(N3CCCCC3)s2)c(C)c1	nt	nt	5.8µM*	5.17µM*	nt	nt
COc1cccc(-c2nc3cc4c(cc3cc2CN(C(=O)c2cc(C)nn2C)C2CC2)CCC4)c1OC	nt	nt	16.4µM*	4.11µM*	nt	nt
Cc1cccc(NC(=S)N(CCCN2CCOCC2)C(C)c2cc3ccccc3o2)c1 (stereo unspecified)	2.1%	4.8	-29.6%	-11.4%	12.6µM*	-1.8%[10 µM]
Cc1cccc(C)c1Nc1oc(-c2ccccc2)nc1-c1cccc2ccccc12	nt	nt	nt	nt	10.9%	0.7%
CN(Cc1nc2ccccc2c(=O)[nH]1)C(=O)c1cccc(NC(=O)c2cccs2)c1	?	3.2	?	?	nt	nt
COc1ccc(NC(=O)CN2CCN(C(=O)N3CCOCC3)CC2)cc1	6.6%	-13.3	-5.0%	0.3%	0.6%	5.7%
CCCCn1c(N)c(N(CC)C(=O)C2=COCCO2)c(=O)[nH]c1=O	3.1%	-1.5	0.4%	0.2%	nt	nt
CCOc1ccccc1NC(=O)C1COc2ccccc2O1 (stereo unspecified)	14.7%	17.8	?	-0.8%	?	-0.4%
CCS(=O)(=O)Nc1cccc(C2=NN(S(=O)(=O)CC)C(c3cccs3)C2)c1 (stereo unspecified)	-8.3%	-2.0	-14.8%	-9.6%	12.0%	22.5%
O=c1c2oc3ccccc3c2n(Cc2ccccc2F)c(=O)n1Cc1ccco1	nt	nt	-1.3%	-15.3%	nt	nt
CN(Cc1ccco1)c1ncnc2ccc(-c3cccc(NS(C)(=O)=O)c3)cc12	nt	nt	?	?	?	5.5%
Cc1ccc2c(CC(=O)NNC(=O)c3ccccc3O)coc2c1	-0.5%	92.9	25.9µM*	?	nt	nt
COc1ccc(-n2cc(-c3ccc(OC)c(OC)c3)[nH]c2=S)cc1	20.0%	-0.8	?	-4.1%	2µM*	10µM*
CC1(C)CC(Cc2ccc(Cl)nc2)N(C(=O)OC(C)(C)C)C1 (stereo unspecified)	nt	28.9	?	?	nt	nt
O=C(CSc1n[nH]c(-c2ccc(Br)cc2)n1)NC1CCCC1	?	27.7	?	?	nt	nt
